Measured values as given in PubChem BioAssay (Tox21).
Results filed as inconclusive are left out. Active and inactive are the calls of the source. Unless noted, calls come from the whole dose curve.

Assays:
[1] = Nuclear factor erythroid 2-related factor 2/antioxidant responsive element (Nrf2/ARE) small molecule agonists: qHTS cell viability counter screen in human keratinocytes (AID 1919968; active = well fitted curve in the direction sought with a large enough effect in the repeat runs; an effect the other way counts as inactive or inconclusive; note: nearly all actives have a fitted effect of over 55% in size)
How it was run: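 Viability counter-screen: KeratinoSens reporter cells, DMSO-delivered compounds, 23 h at 37 C, CellTiter-Fluor fluorescence.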

[2] = Nuclear factor erythroid 2-related factor 2/antioxidant responsive element (Nrf2/ARE) small molecule agonists: luciferase reporter gene qHTS assay in human keratinocytes (AID 1919969); note: nearly all actives have a fitted effect of over 35% in size
[3] = molecular target: Gonadotropin-releasing hormone receptor (Homo sapiens) (UniProt P30968); test: Human gonadotropin-releasing hormone receptor (GnRHR) small molecule agonists, calcium flux assay in GnRHR-HEK293 cells (AID 1920063); note: nearly all actives have a fitted effect of over 35% in size
Chain of Gonadotropin-releasing hormone receptor (Homo sapiens) (P30968 whole entry, looked up): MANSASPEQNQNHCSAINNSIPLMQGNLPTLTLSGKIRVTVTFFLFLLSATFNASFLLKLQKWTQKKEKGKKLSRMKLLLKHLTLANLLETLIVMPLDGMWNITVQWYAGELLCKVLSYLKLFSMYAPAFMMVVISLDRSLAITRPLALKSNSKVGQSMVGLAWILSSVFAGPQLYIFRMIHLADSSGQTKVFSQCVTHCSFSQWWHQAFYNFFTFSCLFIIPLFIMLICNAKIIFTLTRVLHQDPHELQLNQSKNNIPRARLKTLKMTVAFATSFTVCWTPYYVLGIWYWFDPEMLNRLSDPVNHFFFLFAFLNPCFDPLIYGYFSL
How it was run: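 Tox21-format agonist screen using human GnRHR-expressing HEK293 cells and a fluorescent calcium dye; kinetic 3-min fluorescence reading after compound addition, 15-point concentration series run in triplicate.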

[4] = molecular target: KiSS-1 receptor (Homo sapiens) (UniProt Q969F8); test: Human kisspeptin (KISS1R) small molecule agonists, calcium flux assay in KISS1R-HEK293 cells (AID 1920064; active = well fitted curve in the direction sought with a large enough effect in the repeat runs; an effect the other way counts as inactive or inconclusive)
Chain of KiSS-1 receptor (Homo sapiens) (Q969F8 whole entry, looked up): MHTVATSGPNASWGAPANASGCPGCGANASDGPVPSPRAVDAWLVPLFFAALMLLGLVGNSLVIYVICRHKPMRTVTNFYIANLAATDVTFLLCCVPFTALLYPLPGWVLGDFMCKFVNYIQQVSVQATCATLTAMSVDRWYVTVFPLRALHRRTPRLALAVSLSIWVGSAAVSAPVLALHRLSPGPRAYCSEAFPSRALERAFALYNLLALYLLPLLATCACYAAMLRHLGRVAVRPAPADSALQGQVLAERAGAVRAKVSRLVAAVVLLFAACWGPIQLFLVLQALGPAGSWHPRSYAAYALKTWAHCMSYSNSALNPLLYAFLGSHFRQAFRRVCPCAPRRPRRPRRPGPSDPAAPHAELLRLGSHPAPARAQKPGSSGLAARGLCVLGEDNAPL
How it was run: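 Intracellular calcium mobilization in KISS1R-HEK293 cells was recorded by fluorescence (Ex/Em 480/540) for 3 min following compound addition to cells pre-loaded 1 h with calcium dye.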

[5] = G protein-coupled receptor (GPCR) small molecule agonists, calcium flux assay: HEK293 wild type cell line counter screen (AID 1920065)
How it was run: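 In this agonist-mode screen, ATP is the positive control and DMSO the vehicle. Cells grow 18 h before a 1 h dye incubation at 37 C; signal is taken at Ex/Em 480/540 over 3 min.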

[6] = p53 small molecule agonists, cell-based qHTS assay with human liver microsomes (AID 1963577);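 note: p53 response element beta-lactamase reporter cells with liver microsomes plus NADPH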
How it was run: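 Reporter activation was measured by LiveBLAzer fluorescence intensity in p53RE-bla cells, which had been exposed to compounds for 16 h at 37 C alongside 0.5 mg/mL human liver microsomes and 0.5 mg/mL NADPH (final concentrations).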

[7] = p53 small molecule agonists, cell-based qHTS assay with rat liver microsomes (AID 1963578)
How it was run: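 Compound in DMSO added to p53RE-bla cells 5 h post-plating; rat microsomes/NADPH 0.5 mg/mL final; 16 h, 37 C; LiveBLAzer 2 h RT.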

[8] = p53 small molecule agonists, cell-based qHTS assay with human liver microsomes: qHTS cell viability counter screen (AID 1963579); note: nearly all actives have a fitted effect of over 45% in size
How it was run: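 HLM-supplemented (0.5 mg/mL final) and NADPH-supplemented (0.5 mg/mL final) p53RE-bla cultures, 4,000 cells per well, were dosed with compounds in DMSO for 16 h at 37 C; luminescent ATP detection (CellTiter-Glo, 30 min, room temperature) quantified surviving cells.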

[9] = p53 small molecule agonists, cell-based qHTS assay with rat liver microsomes: qHTS cell viability counter screen (AID 1963580); note: nearly all actives have a fitted effect of over 45% in size
How it was run: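 p53RE-bla HCT-116 cells (4,000/well) rested 5 h at 37 C, then given Tox21 compounds in DMSO with rat liver microsomes (0.5 mg/mL final) plus NADPH (0.5 mg/mL final) for 16 h at 37 C. Viability read by CellTiter-Glo luminescence after 30 min at room temperature.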

[10] = p53 small molecule agonists, cell-based qHTS assay: qHTS cell viability counter screen (AID 1963581); note: nearly all actives have a fitted effect of over 45% in size
How it was run: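 Compounds are pinned onto HCT-116 p53RE-bla cells and left 16 h at 37 C. Following the reporter FRET read, ATP is quantified by CellTiter-Glo luminescence after 30 min at room temperature.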

[11] = p53 small molecule agonists, cell-based qHTS assay (AID 1963582; active = well fitted activation curve with a large enough effect in the signal ratio in the repeat runs, not every such curve was filed as active; the % refers to the signal ratio)
How it was run: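 Agonist activity was scored from beta-lactamase FRET fluorescence in p53RE-bla cells treated 16 h at 37 C with compounds in DMSO, substrate incubation being 2 h at room temperature.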

[12] = molecular target: 5-hydroxytryptamine receptor 2A (Homo sapiens) (UniProt P28223); test: 5-hydroxytryptamine receptor 2A (HTR2A) small molecule antagonists, cell-based qHTS assay (AID 1963586); note: nearly all actives have a fitted effect of over 45% in size
Chain of 5-hydroxytryptamine receptor 2A (Homo sapiens) (P28223 whole entry, looked up): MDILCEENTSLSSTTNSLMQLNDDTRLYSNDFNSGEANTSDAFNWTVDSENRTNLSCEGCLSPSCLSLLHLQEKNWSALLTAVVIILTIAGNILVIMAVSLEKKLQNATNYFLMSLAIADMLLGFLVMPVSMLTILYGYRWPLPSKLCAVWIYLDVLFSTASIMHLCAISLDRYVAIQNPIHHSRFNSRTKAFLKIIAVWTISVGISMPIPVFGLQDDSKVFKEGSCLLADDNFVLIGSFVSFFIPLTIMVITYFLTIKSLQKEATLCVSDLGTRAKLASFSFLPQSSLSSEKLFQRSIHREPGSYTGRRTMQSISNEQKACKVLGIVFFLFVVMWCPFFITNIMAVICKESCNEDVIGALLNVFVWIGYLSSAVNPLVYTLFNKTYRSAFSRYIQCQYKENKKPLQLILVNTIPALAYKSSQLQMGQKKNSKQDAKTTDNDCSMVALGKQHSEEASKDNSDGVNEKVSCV
How it was run: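 Antagonist-mode intracellular calcium assay: DOI (4 nM) added after 5 min compound pre-incubation at room temperature to dye-loaded HTR2A-CHO cells. Fluorescence followed for 3 min, sampled every second.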

[13] = molecular target: 5-hydroxytryptamine receptor 2A (Homo sapiens) (UniProt P28223); test: 5-hydroxytryptamine receptor 2A (HTR2A) small molecule agonists, cell-based qHTS assay (AID 1963587); note: nearly all actives have a fitted effect of over 30% in size
How it was run: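 HTR2A-CHO cells, plated 18 h at 37 C/5% CO2, dye-loaded 1 h at 37 C; compounds in DMSO added by pin tool (agonist mode). Intracellular calcium flux read as kinetic fluorescence on FDSS over 2 min at 1 s intervals.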

[14] = molecular target: Muscarinic acetylcholine receptor M1 (Homo sapiens) (UniProt P11229); test: Cholinergic receptor muscarinic 1 (CHRM1) small molecule antagonists, cell-based qHTS assay (AID 1963588); note: nearly all actives have a fitted effect of over 40% in size
Chain of Muscarinic acetylcholine receptor M1 (Homo sapiens) (P11229 whole entry, looked up): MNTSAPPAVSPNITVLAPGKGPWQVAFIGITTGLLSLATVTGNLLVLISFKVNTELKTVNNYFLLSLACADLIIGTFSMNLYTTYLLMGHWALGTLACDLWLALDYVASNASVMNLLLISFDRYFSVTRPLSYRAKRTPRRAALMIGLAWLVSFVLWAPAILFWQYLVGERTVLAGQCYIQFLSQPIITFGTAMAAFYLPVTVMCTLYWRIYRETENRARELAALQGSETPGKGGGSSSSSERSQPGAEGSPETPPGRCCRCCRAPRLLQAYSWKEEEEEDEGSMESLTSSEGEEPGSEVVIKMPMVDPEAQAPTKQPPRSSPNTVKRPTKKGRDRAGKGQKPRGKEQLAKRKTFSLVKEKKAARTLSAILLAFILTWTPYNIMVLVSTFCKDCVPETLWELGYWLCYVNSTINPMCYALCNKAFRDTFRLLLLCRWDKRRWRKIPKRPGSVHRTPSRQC
How it was run: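 CHRM1-CHO calcium-flux assay, antagonist mode. Cells were seeded 18 h, dye-loaded 1 h at 37 C and given compound for 5 min at RT, then acetylcholine was added at 50nM. FDSS fluorescence was read 3 min; 15 concentrations, three runs.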

[15] = molecular target: Muscarinic acetylcholine receptor M1 (Homo sapiens) (UniProt P11229); test: Cholinergic receptor muscarinic 1 (CHRM1) small molecule agonists, cell-based qHTS assay (AID 1963589); note: nearly all actives have a fitted effect of over 35% in size
How it was run: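 Stable CHRM1-CHO cells (human receptor) were incubated 18 h, dye-loaded for 1 h at 37 C and exposed to test compounds for agonist activity, with calcium-dependent fluorescence followed kinetically.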

[16] = cAMP Responsive Elements (CRE) small molecule agonists, cell-based qHTS assay (AID 1963590)
How it was run: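 FRET-based beta-lactamase readout (LiveBLAzer B/G, 2 h RT) quantified CRE activation in HEK 293T CRE-bla cells after 3 h treatment with DMSO-dissolved compounds.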

[17] = molecular target: D(2) dopamine receptor (Homo sapiens) (UniProt P14416); test: Dopamine D2 receptor (DRD2) small molecule agonists, cell-based qHTS assay (AID 1963594); note: nearly all actives have a fitted effect of over 35% in size
Chain of D(2) dopamine receptor (Homo sapiens) (P14416 whole entry, looked up): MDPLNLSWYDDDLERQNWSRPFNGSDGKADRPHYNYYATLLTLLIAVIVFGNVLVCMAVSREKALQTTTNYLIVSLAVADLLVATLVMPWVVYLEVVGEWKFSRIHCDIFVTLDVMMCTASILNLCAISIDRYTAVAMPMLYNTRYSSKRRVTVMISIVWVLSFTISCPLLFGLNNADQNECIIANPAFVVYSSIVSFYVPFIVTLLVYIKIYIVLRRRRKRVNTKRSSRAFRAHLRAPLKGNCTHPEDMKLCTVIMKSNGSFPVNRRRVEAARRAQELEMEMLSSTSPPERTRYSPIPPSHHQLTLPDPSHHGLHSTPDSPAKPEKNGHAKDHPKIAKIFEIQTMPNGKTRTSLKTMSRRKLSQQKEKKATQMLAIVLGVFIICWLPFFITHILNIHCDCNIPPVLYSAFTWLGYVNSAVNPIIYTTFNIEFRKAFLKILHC
How it was run: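 HEK293 cells stably expressing DRD2 were cultured 24 h at 37 C, then given Ro20-1724 (0.1 mM final) and compounds for 10 min at room temperature. NKH477 (200nM) was then added for 30 min. cAMP was read by HTRF.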

[18] = molecular target: D(2) dopamine receptor (Homo sapiens) (UniProt P14416); test: Dopamine D2 receptor (DRD2) small molecule antagonists, cell-based qHTS assay (AID 1963595; active = well fitted inhibition curve with a large enough effect in the signal ratio in the repeat runs, with a control signal flat; the % refers to the signal ratio)
How it was run: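 Human DRD2 antagonist qHTS measuring cAMP by HTRF. The cells are exposed to compound for 10 min, then to NKH477 (200 nM) and quinpirole (12 nM) for 30 min at RT, with Ro20-1724 (0.1 mM) present throughout.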

[19] = molecular target: Beta-2 adrenergic receptor (Homo sapiens) (UniProt P07550); test: Adrenergic beta2 receptor (ADRB2) small molecule antagonists, cell-based qHTS assay (AID 1963592); note: series mostly up to about 92 µM; nearly all actives have a fitted effect of over 50% in size
Chain of Beta-2 adrenergic receptor (Homo sapiens) (P07550 whole entry, looked up): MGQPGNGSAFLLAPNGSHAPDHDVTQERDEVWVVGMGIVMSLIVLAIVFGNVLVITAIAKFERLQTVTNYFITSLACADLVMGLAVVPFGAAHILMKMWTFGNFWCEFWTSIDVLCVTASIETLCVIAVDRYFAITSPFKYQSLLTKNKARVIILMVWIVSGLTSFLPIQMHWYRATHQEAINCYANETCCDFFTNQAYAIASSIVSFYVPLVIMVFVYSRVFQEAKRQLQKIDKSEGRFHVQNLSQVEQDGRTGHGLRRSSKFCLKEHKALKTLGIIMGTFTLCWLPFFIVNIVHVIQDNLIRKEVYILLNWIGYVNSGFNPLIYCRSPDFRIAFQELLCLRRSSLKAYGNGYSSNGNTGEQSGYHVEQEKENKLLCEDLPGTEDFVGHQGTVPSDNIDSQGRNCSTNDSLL
How it was run: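 Cells (CHO, stable ADRB2 overexpression) incubated 18-20hr at 37C; compounds added from DMSO; agonist mix (1nM isoproterenol, 100uM IBMX, 25uM Ro-20-1724) added; 0.5hr RT; d2-cAMP and anti-cAMP-cryptate added; 1hr RT; 665/615 nm read.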

[20] = cAMP Responsive Elements (CRE) small molecule antagonists, cell-based qHTS assay (AID 1963591; active = well fitted inhibition curve with a large enough effect in the signal ratio in the repeat runs, not every such curve was filed as active; the % refers to the signal ratio)
How it was run: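 qHTS in CRE-bla HEK 293T cells: compound in DMSO, then 0.25 uM NKH477 (final), 3 h at 37 °C/5% CO2; beta-lactamase FRET read-out after 2 h substrate incubation.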
% is set by controls: 0 for no effect and ±100 for the full control effect.

CCNc1nc(NC(C)(C)C)nc(OC)n1
inactive: Potency [1] | Potency [2] | Potency [3] | outcome [4] | outcome [5] | Potency [6] | Potency [7] | Potency [8] | Potency [9] | Potency [10] | Potency [11] | Potency [12] | Potency [13] | Potency [14] | Potency [15] | Potency [16] | Potency [17] | Potency [18]

NS(=O)(=O)c1ccc(Cl)c(S(N)(=O)=O)c1
inactive: Potency [1] | Potency [2] | Potency [3] | outcome [4] | outcome [5] | Potency [6] | Potency [7] | Potency [8] | Potency [9] | Potency [10] | Potency [11] | Potency [12] | Potency [13] | Potency [14] | Potency [15] | Potency [16] | Potency [19] | Potency [17] | Potency [18]

COC(=O)[C@H]1[C@H]2C[C@@H]3c4[nH]c5cc(OC)ccc5c4CCN3C[C@H]2C[C@@H](OC(=O)COc2ccc(OC)cc2)[C@@H]1OC
inactive: Potency [1] | Potency [2] | Potency [3] | outcome [4] | outcome [5] | Potency [6] | Potency [7] | Potency [8] | Potency [9] | Potency [10] | Potency [11] | Potency [12] | Potency [13] | Potency [14] | Potency [15] | Potency [16] | Potency [18]

Cc1cccn2c(=O)c(-c3nnn[nH]3)cnc12
inactive: activity change, negative = cytotoxicity [1] 0.925% [at 19 µM] | activity, positive = activation [2] -2.87% [at 19 µM] | activity change [3] -0.454% [at 11.8 µM, hits give high values] | activation [4] 0.024% [at 15.8 µM] | activation [5] -0.181% [at 11.8 µM] | activation [6] 6.61% [at 13.5 µM] | activation [7] 0.054% [at 13.6 µM] | activity change, negative = cytotoxicity [8] -18.5% [at 13.5 µM] | activity change, negative = cytotoxicity [9] -1.1% [at 13.5 µM] | activity change, negative = cytotoxicity [10] -1.22% [at 13.5 µM] | activation [11] 1.33% [at 13.5 µM] | activity, negative = inhibition [12] 5.08% [at 12.7 µM] | activation [13] 1.65% [at 15.9 µM] | activity, negative = inhibition [14] -2.73% [at 12.6 µM] | activation [15] -0.574% [at 15.8 µM] | activity change, negative = inhibition [20] 5.45% [at 18.9 µM] | activity change, negative = inhibition [19] 1.4% [at 19 µM] | activation [17] 2.69% [at 19 µM] | activity change, negative = inhibition [18] -1.25% [at 18.9 µM]

CC(C)(C)C(=O)OCOC(=O)[C@@H]1N2C(=O)[C@@H](NC(=O)[C@H](N)c3ccccc3)[C@H]2SC1(C)C
inactive: Potency [1] | Potency [2] | Potency [3] | outcome [4] | outcome [5] | Potency [6] | Potency [7] | Potency [8] | Potency [9] | Potency [10] | Potency [11] | Potency [12] | Potency [13] | Potency [14] | Potency [15] | Potency [19] | Potency [17] | Potency [18]

CC(C)(C)C(=O)CC(=O)C(C)(C)C
inactive: Potency [1] | Potency [2] | Potency [3] | outcome [4] | outcome [5] | Potency [6] | Potency [7] | Potency [8] | Potency [9] | Potency [10] | Potency [11] | Potency [12] | Potency [13] | Potency [14] | Potency [15] | Potency [20] | Potency [19] | Potency [17] | Potency [18]
